An excerpt weighted towards active compounds, which were near 2.8% of everything screened.
KDM5B inhibitor: Primary screen for KDM5B Histone Demethylases FDH-coupled qHTS. KDM5B demethylase, FDH-coupled NADH fluorescence (FDH is formaldehyde dehydrogenase). Potency, µM (titrated, usually from 57.7 µM), most hits filed as inhibitors. 220,000 compounds, 2.6% hits; active = well fitted inhibition curve with a large enough effect; inconclusive = small, poorly fitted or top-dose-only effect; inactive = no such curve, though single readings can be large or run the other way; note: potency is the fitted concentration of half-maximal effect; 0% is about no effect; nearly all actives have a fitted effect of over 70% in size
Target sequence (Q9UGL1 whole entry, looked up): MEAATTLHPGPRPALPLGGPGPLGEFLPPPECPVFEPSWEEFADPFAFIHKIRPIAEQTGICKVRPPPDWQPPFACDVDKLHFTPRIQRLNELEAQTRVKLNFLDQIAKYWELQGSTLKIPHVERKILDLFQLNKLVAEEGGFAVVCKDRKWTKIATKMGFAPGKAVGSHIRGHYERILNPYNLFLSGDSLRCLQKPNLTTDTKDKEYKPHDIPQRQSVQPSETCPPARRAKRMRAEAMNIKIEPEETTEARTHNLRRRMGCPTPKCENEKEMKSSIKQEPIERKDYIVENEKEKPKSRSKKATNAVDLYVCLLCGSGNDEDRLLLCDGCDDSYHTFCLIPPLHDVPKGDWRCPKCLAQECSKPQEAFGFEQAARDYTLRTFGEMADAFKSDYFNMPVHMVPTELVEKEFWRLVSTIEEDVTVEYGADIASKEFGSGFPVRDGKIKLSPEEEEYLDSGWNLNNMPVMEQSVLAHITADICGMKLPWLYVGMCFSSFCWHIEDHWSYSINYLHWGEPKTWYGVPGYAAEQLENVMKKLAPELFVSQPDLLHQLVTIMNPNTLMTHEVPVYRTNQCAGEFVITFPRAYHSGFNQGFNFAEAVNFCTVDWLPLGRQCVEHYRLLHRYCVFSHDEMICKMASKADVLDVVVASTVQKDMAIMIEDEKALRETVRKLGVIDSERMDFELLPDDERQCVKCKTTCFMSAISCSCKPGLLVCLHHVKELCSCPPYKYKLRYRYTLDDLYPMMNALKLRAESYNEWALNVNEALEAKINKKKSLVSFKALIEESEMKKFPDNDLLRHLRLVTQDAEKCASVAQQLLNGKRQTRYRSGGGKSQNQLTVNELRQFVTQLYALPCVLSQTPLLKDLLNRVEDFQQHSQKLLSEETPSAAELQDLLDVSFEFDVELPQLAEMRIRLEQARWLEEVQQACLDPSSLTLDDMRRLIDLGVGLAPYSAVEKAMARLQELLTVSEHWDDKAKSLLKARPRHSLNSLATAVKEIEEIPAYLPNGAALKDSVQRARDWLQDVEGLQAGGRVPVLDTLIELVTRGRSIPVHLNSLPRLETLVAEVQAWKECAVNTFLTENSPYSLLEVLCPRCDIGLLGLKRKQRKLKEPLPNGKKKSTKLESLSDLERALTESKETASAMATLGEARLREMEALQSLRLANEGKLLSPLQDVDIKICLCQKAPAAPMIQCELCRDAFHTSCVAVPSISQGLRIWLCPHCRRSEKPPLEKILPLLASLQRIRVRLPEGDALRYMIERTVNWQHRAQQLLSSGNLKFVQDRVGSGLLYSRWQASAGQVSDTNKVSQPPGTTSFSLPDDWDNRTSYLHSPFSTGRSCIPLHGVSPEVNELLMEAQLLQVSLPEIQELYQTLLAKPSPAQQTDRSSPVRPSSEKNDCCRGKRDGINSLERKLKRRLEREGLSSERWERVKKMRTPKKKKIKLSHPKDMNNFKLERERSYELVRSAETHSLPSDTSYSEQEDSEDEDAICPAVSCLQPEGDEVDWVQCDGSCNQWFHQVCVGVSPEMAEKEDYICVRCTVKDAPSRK
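Compound dilutions met 200 nM (final) KDM5BΔAP for 10 min at room temperature before substrate addition. The substrate mix held 12.5 µM H3K4me3 with cofactors 25 µM α-ketoglutarate and 50 µM Fe²⁺. NADH signal gain over 30 min defined activity.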
IP6K1 inh: Primary qHTS assay for small molecule inhibitors of Inositol hexaphosphate kinase 1 (IP6K1); Inositol hexakisphosphate kinase 1 (Homo sapiens), Q92551; IP6K1 kinase, ADP-Glo luminescence, 2 h; hits give low values; activity change, % (series mostly up to about 58 µM); 140,000 compounds, 0.81% hits; in the data active = activity change below about -25%; note: % is set by controls: 0 for no effect and ±100 for the full control effect
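ADP-Glo luminescence measures ADP made by human IP6K1 during a 2 h RT reaction with ATP/IP6 (mix at 1.3 mM/130 uM); top library doses 57.5 and 19.1 uM final.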
The depositor's hits bear a star; i = inactive; ? = inconclusive; . = no result shown; ! = not confirmed by another sample.

SMILES	KDM5B inhibitor	IP6K1 inh
COc1ccc2[nH]c3c(c2c1)CCNC31CCN(C(=O)C(C)(C)C)CC1	25µM*	-2
Cn1ncc2c(C(=O)N3CCCC3)cc(-c3ccc(Cl)cc3Cl)nc21	.	-17
CC(C)CNC(=O)C1(CCO)CCN(c2ncccn2)C1 (configuration not stated)	25µM*	7
COc1ccccc1-c1cc(C(=O)NCc2cccc(Cl)c2)nn2cccc12	.	1
CNC(=O)[C@@H]1CN(S(=O)(=O)c2cccc(Cl)c2)C[C@H]1C1CCN(C)CC1	i	1
Cc1nn(-c2ccc(C(C)(C)C)cc2)c(C)c1[C@@H]1C=C[C@@H](NC(=O)NCc2ccccc2)C1	32µM*	13
Nc1cccn2nc(-c3cccnc3)nc12	?	4
COc1ccc(CCNC(=O)CS(=O)Cc2nc(-c3ccc(C)cc3)oc2C)cc1OC (configuration not stated)	i	-3
N#Cc1cccc(NC(=O)N2CCc3c(nc(-c4ccc(F)cc4)[nH]c3=O)C2)c1	20µM*	26
CCc1ccc(C(=O)N2CCC(c3cc(-c4cccc(OC)c4)n[nH]3)CC2)cc1	i	-7
Cc1noc2c(Nc3ccncc3)cc(-c3ccc(F)cc3)nc12	28µM*	-9
COc1ccc(N2CC(c3noc(-c4ccc(Cl)cc4)n3)CC2=O)cc1 (configuration not stated)	i	12
CC(C)NC(=O)N[C@H]1CCN2C(=O)c3cc(-c4ccc5c(c4)OCO5)ccc3NC(=O)[C@@H]2C1	32µM*	10
COc1ccc(-c2nc(C)nc3c2CN(C(=O)Nc2ccccc2)CC3)cc1	.	-5
Cc1nc2scc(CC(=O)NCC(C)C)n2c(=O)c1-c1cc(C)n(-c2ccc(C(C)C)cc2)n1	28µM*	-6
O=C(Nc1ccccc1)c1nc2c(o1)CCN(Cc1ccccc1)CC2	?	5
O=C(Cc1ccc(Br)cc1)NCc1nnc2ccc(-c3ccc(F)cc3)nn12	?	4
Cc1nn(-c2ccccc2)nc1C(=O)N[C@H](C)c1onc(C)c1C(=O)O	32µM*	-13
COc1ccc(Cn2nnc(C(=O)Nc3ccc(F)c(F)c3)c2N)cc1Br	i	.
COc1ccc(F)cc1-c1cccc(C(=O)NCC(=O)NCc2ccc3c(c2)OCO3)c1	.	-6
Cc1noc(C)c1CC(=O)N1CCCC2(C1)Nc1cccnc1NC2=NC1CCCC1 (configuration not stated)	25µM*	0
Cc1c(C(=O)Nc2ccc(N3CC(C)OC(C)C3)nc2)cccc1-c1ccc(OC(F)(F)F)cc1 (configuration not stated)	.	-4
COCC(=O)NC1CCN(C(=O)c2ccc(-c3ncccc3C#N)cc2)CC1	.	1
COc1cc(C2CC(=O)Oc3c2c(=O)[nH]c2ccccc32)cc(OC)c1OC (configuration not stated)	?	-14
COCCN1CCCC2(CCN(c3nc(OC)cc(OC)n3)C2)C1=O (configuration not stated)	i	7
SMILES	KDM5B inhibitor	IP6K1 inh
Cc1ccc(-c2cc(C(=O)N3CCC(c4cc(CC(=O)O)[nH]n4)CC3)n[nH]2)o1	25µM*	14
CC(C)N1C[C@@H]2OCC(=O)N(CC3CCCCC3)[C@@H]2C1	?	-2
COc1ccc(-c2noc([C@@H]3C[C@@H](O)CN3Cc3ccc(S(C)(=O)=O)cc3)n2)cc1	?	-4
O=C(c1ccccc1)N1CCCC2(C1)Nc1cccnc1NC2=NCc1ccccc1 (configuration not stated)	28µM*	0
Cc1nc(CN2C[C@H](C(=O)Nc3ccccc3)C[C@@H]2c2ccc(F)cc2)cs1	35µM*	-4
CN1CCN(C)c2cc(-c3ccc(N4CCOCC4)cc3)ncc2C1	40µM*	42
Cc1cc(=O)oc2cc(NC(=O)N(C)Cc3ccccc3Br)ccc12	i	.
Cc1cc(C)cc(C(=O)NCC(=O)N2CCCC2c2ccccc2)c1 (configuration not stated)	i	.
COc1ccc(-c2cc(-c3cccc(NC(C)=O)c3)cn3cncc23)cn1	?	-12
COC(=O)[C@@H]1Cc2nc[nH]c2CN1Cc1ccc(C(=O)O)cc1	40µM*	19
Cc1cc(C)c([S+](=O)([O-])c2nnn3c2nc(N2CCC(F)CC2)c2ccccc23)c(C)c1	79µM*	8
CCCCn1c(=O)c(C(=O)NCCc2ccccc2F)nc2cccnc21	.	16
COc1cccc(-c2cc3c(=O)n(CCNC(=O)c4ccccn4)ccn3n2)c1	32µM*	-11
O=C(CCCc1ccccc1)NCc1nnc2c(-c3nc(C4CC4)no3)cccn12	28µM*	13
COc1ccccc1-c1ccc(CN2CCCCC2C(=O)NC(C)C)cc1 (configuration not stated)	.	11
O=C(NC1CCN(c2ccc3nnc(C4CC4)n3n2)CC1)C1CCCCC1	.	3
Cc1nn2c(=O)cc(COC(=O)c3ccccc3NC(=O)C(C)Oc3ccccc3)nc2s1 (configuration not stated)	i	-4
Cc1ccc(C(=O)N2CC(N3C(=O)c4c(c(C)nn4-c4ccccc4)C3C(C)C)C2)cc1 (configuration not stated)	.	8
Cc1nn(-c2ccccc2)c2c1C(C)N(C1CCCN(C(=O)Nc3ccccc3)C1)C2=O (configuration not stated)	.	8
CC(=O)NCc1ccc(S(=O)(=O)N2CCN(c3ccccn3)CC2)cc1	i	.
Fc1ccc(CNC(=S)Nc2ccccc2)cc1	i	.
CS(=O)(=O)c1ncc(Cl)c(C(=O)N2CCN(c3cccc(Cl)c3)CC2)n1	i	-26*
CC1(COc2cccnc2)COc2ccc(C(=O)NCc3cccs3)cc2N1 (configuration not stated)	35µM*	1
COc1cc2c(cc1OC)C(C[C@H]1CN(C(=O)Nc3cccc(Cl)c3)CC[C@H]1CC(=O)O)=NCC2	32µM*	7
O=C(NCCN1CCOCC1)c1ccc2nc(-c3ccccc3)cn2c1	28µM*	1
SMILES	KDM5B inhibitor	IP6K1 inh
COc1ccc(-c2noc(-c3nc(Cc4cccc(F)c4)no3)n2)cc1	28µM*	15
COc1ccc(-c2cc(C(=O)NCc3cccc(C(F)(F)F)c3)c3cnn(C)c3n2)cc1	.	0
O=C1NCCCCCCN(C(=O)c2ccoc2)[C@H]2C[C@H](C(=O)N3CCN(c4ccccn4)CC3)C[C@@H]12	32µM*	12
CCOc1ccccc1C(=O)OCc1ccc(C#N)cc1	i	.
Cc1ccc(-c2ccc(CCC(=O)O)n2-c2ccc(C)c(Cl)c2)cc1	?	-23
Cn1ncc2c(C(=O)NCc3cccnc3)cc(-c3ccccc3F)nc21	.	13
CNCCN1C(=O)CC[C@H]2CN(c3ncc(Cl)cc3F)CC[C@H]21	25µM*	11
CC(=O)N1CCN(C(=O)c2ccc3nnc(C4CC4)n3c2)CC1	.	1
Cc1ccccc1S(=O)(=O)N1CCCC2(C1)Nc1cccnc1NC2=NC1CCCC1 (configuration not stated)	?	11
c1ccc2oc(-c3ccnc4ncnn34)cc2c1	i	-5

Screens (PubChem BioAssay)
